Source: PubChem BioAssay
Most compounds without a hit are left out; they make up all but 4.1% or so of the library.
FMDV inh = blocks foot and mouth disease virus; FMDV antiviral cell-based qHTS; Potency, µM (top dose mostly 57.9 µM), inactives show top-dose activity change, negative = inhibition, hits mostly inhibitors; 1.2% of 410,000 active; calls by dose curve; tested in HEK293T cells; also: read-out not given here; nearly all actives have a fitted effect of over 45% in size
AMA1-RON2 inh = disrupts binding of P. falciparum AMA1 to RON2. AlphaScreen AMA1-biotinylated RON2 peptide binding. Potency, µM (titrated, usually from 58.2 µM), without a hit: at the top dose activity change, negative = inhibition, actives largely listed as inhibitors. 0.2% of 360,000 active. AID 720542;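 also: 0% = vehicle wells and -100% = peptide control; nearly all actives have a fitted effect of over 45% in size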
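AMA1 (3D7) with his tag at 25 nM final met compounds first, then biotinylated RON2 peptide at 25 nM; detection used donor plus acceptor beads, 10 µg/mL apiece, read by AlphaScreen after 30 min at room temperature.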
AmpC inh detg = inhibitors of E. coli AmpC beta-lactamase with detergent. P00811. AmpC hydrolysis of nitrocefin, absorbance 480 nm, 0.01% Triton. Potency, µM (titrated, usually from 114 µM), for inactives: at the highest dose activity change, negative = inhibition, most hits filed as inhibitors. 0.041% of 370,000 active. AID 485294;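 also: 0% = no-compound wells and -100% = no-enzyme wells; nearly all actives have a fitted effect of over 25% in size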
Target sequence (P00811 whole entry, looked up): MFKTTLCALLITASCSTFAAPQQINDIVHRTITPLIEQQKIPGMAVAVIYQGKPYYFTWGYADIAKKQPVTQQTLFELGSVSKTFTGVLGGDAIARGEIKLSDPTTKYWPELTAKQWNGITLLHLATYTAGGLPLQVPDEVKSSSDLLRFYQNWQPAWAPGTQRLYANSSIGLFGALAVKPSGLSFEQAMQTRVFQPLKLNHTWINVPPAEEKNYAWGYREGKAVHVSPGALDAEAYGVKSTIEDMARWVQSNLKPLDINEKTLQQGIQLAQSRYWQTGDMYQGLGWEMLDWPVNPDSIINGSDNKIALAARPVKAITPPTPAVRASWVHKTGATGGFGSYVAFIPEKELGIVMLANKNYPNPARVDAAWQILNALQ
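AmpC (5.3 nM in the dispensed reagent) in 20 mM phosphate pH 7.0 with 0.01% (detergent screen) or 0.0001% Triton X-100 was preincubated with compounds for 15 min at room temperature. Nitrocefin was then added from an 800 uM solution, and hydrolysis was followed at 480 nm.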
AmpC no deterg = AmpC beta-lactamase inhibition without detergent. 0.52% of 330,000 active. P00811. AmpC nitrocefin hydrolysis, absorbance 480 nm, 0.0001% Triton. Potency, µM (highest dose often 57.1 µM), without a hit: at the top dose activity change, negative = inhibition, most hits filed as inhibitors. AID 485341;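 also: plate controls were no compound for no effect and no enzyme for full effect; nearly all actives have a fitted effect of over 20% in size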
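20 mM phosphate pH 7.0 + 0.01% (detergent screen) or 0.0001% Triton X-100; 5.3 nM AmpC reagent; cpd preinc 15 min RT; nitrocefin (800 uM stock) to start; A480 q20 s × 4 min; Activity was normalised to no-enzyme and no-compound control wells.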
Sm TGR inh = blocks Schistosoma mansoni thioredoxin glutathione reductase. purified TGR, DTNB reduction, TNB absorbance 405 nm. Potency, µM (top dose mostly 114 µM), inactives show at the top dose activity change, negative = inhibition, hits mostly inhibitors. Q962Y6. AID 485364. 3% of 360,000 active; also: nearly all actives have a fitted effect of over 60% in size
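Kinetic colorimetric format: TGR-catalysed, NADPH-driven DTNB reduction monitored via TNB absorbance. Enzyme dispensed at 20 nM; compound exposure 15 min at room temperature before reaction start.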
Numbers without * were called inactive; ? = inconclusive; / = no result shown; ! = not confirmed by another sample; [ ] = remark or other dose. Unless noted, calls follow the shape of the dose curve; as a rule, active = well fitted curve in the direction sought with a large enough effect; inconclusive = small, poorly fitted or top-dose-only effect, or another doubt; inactive = no such curve, though single readings can be large; an effect the other way counts as inactive or inconclusive. Unless noted, % is scaled to controls: 0 for no effect and ±100 for the full control effect; potency is read from the fitted curve at half-maximal effect.

SMILES	FMDV inh	AMA1-RON2 inh	AmpC inh detg	AmpC no deterg	Sm TGR inh
CCOc1ccccc1NC(=O)N1CCN(Cc2cc(=O)n3nc(-c4ccc(C)cc4)sc3n2)CC1	-13.6%	/	3.1%	/	-0.6%
COC(=O)c1ccc(OCC(O)CN2CCN(C(=O)c3ccco3)CC2)cc1 (stereo not drawn)	1.5%	2.0%	-1.0%	5.4%	-13.0%
COc1ccc([N+](=O)[O-])cc1N(CC(O)CN1CCOCC1)S(=O)(=O)c1ccccc1 (stereo not drawn)	31.2%	-7.2%	-0.8%	19.5%	9.7%
COc1ccc(CNC(=O)c2ccc(Cn3cc(Cl)cn3)o2)cc1	-19.0%	-6.7%	-8.8%	-14.0%	14.1µM*
CCOc1ccc(N(C)S(=O)(=O)c2cc(-c3cc(C)no3)ccc2C)cc1	20µM*	-10.8%	5.0%	26.3%	8.4%
Cc1cccc2sc(N(Cc3cccnc3)C(=O)CCOc3ccccc3)nc12	-16.3%	/	2.6%	/	3.55µM*
C=C/C(C)=C/CC1C(=C)CCC2C(C)(C(=O)O)CCCC12C (stereo not drawn)	-11.7%	-23.2%	3.1%	-51.9%	31.6µM*
CCOc1ccc(S(=O)(=O)Nc2cccc(-c3ccc(N4CCCC4)nn3)c2)cc1	37.2%	/	-6.9%	/	-8.0%
COC(=O)c1ccc2c(c1)sc(=NC(=O)CCS(=O)(=O)c1ccccc1)n2C	-9.4%	26.6%	?	?	31.6µM*
COc1ccc(/C=N/NC(=O)c2ccoc2C)cc1COc1ccc(Cl)cc1	22.4µM*	-6.6%	0.2%	/	8.0%
Cc1cc(C)c2nc(N(Cc3cccnc3)C(=O)CCS(=O)(=O)c3ccccc3)sc2c1	-11.2%	/	3.6%	/	-28.9%
COc1ccc(NC(=O)CCS(=O)(=O)c2ccc3c(c2)n(C)c(=O)c(=O)n3C)cc1Cl	-12.4%	/	14.7%	/	-21.6%
Cc1ccccc1S(=O)(=O)Cc1ccc(C(=O)N(C)C2CCCCC2)o1	1.8%	11.5%	0.5%	41.2%	25.1µM*
Cc1cc(C)nc(N/N=C/c2ccccc2OCc2ccc(Br)cc2)n1	0.7%	12.3%	-12.4%	17.8µM*	-8.8%
CCN(CC)N=Nc1ccc(S(=O)(=O)Nc2nc(C)cc(C)n2)cc1	52.3%	7.7%	-2.0%	-5.6%	11.2µM*!
CCCCN(C)C(=O)c1ccc(CS(=O)(=O)c2ccccc2C)o1	-22.8%	-2.3%	0.1%	1.1%	25.1µM*
Cc1nc2ccccc2c(=O)n1-c1ccccc1C(F)(F)F	/	0.6%	2.7%	19.0%	-0.8%
COC(=O)C(Cc1ccccc1)NC(=O)C(CC(C)C)NC(=O)OC(C)(C)C (stereo not drawn)	-18.2%	-5.9%	?	1.8%	4.7%
CC(C)CC(NC(=O)OCc1ccccc1)C(=O)NC(Cc1ccccc1)C(=O)CCl (stereo not drawn)	25.1µM*	9.9%	/	/	/
Cc1cccc(NC(=O)c2sc3ncnc(N(C)C4CCCCC4)c3c2C)c1C	0.0%	/	11.0%	/	5.7%
N/C(Cc1ccc(Cl)cc1Cl)=N\OC(=O)c1ccc(Br)o1	-12.6%	-10.1%	-1.4%	-11.5%	-1.7%
COCC(=O)Nc1cc(C(=O)N2CC3CCCC2C3)c2c(c1)nc(-c1ccncc1)n2C (stereo not drawn)	-5.0%	/	/	/	/
COc1ccc(-c2cc(C(F)(F)F)nc(SCC(=O)Nc3ccc(C(C)=O)cc3)n2)cc1	-28.0%	/	6.5%	/	-5.7%
O=C(COC(=O)c1cc2ccccc2cc1O)NC(=O)NCc1ccco1	-7.1%	3.5%	0.6%	-31.1%	44.7µM*
O=C(CBr)N1CCc2ccccc2C(c2ccccc2)C1 (stereo not drawn)	-0.6%	-5.0%	-1.6%	2.3%	3.55µM*
O=C(c1ccc2c(c1)CCN2S(=O)(=O)c1ccc(Cl)cc1)N1CCN(c2ccccc2)CC1	-19.2%	/	-9.8%	/	?
COc1cc(/C=C/C(=O)C2C(=O)C=C(C)OC2=O)cc(OC)c1O (stereo not drawn)	17.8µM*	-6.7%[11.6 µM]	-9.2%	24.9%	-33.1%
CC1(C)C(c2ccco2)=[N+]([O-])C2(CCCCC2=O)N1O (stereo not drawn)	-21.3%	-4.6%	?	-17.5%	50.1µM*
Oc1c(Br)cc(Br)c2cccnc12	0.0%	-4.8%	/	/	/
